Tests used:
Test in all cases: log2 ratio of Biotin-Ahx-Ub-VS probe labelling (fragment/DMSO); higher = less target engagement (more negative = stronger competition), active = hit call of the paper (q ≤ 0.05, log2 ratio ≤ -1)
Details in all cases: compound concentration: 200 uM; treatment time: 3 h
USP42 = target: T1, USP42 (UniProt Q9H9J4)
T1 sequence (whole entry): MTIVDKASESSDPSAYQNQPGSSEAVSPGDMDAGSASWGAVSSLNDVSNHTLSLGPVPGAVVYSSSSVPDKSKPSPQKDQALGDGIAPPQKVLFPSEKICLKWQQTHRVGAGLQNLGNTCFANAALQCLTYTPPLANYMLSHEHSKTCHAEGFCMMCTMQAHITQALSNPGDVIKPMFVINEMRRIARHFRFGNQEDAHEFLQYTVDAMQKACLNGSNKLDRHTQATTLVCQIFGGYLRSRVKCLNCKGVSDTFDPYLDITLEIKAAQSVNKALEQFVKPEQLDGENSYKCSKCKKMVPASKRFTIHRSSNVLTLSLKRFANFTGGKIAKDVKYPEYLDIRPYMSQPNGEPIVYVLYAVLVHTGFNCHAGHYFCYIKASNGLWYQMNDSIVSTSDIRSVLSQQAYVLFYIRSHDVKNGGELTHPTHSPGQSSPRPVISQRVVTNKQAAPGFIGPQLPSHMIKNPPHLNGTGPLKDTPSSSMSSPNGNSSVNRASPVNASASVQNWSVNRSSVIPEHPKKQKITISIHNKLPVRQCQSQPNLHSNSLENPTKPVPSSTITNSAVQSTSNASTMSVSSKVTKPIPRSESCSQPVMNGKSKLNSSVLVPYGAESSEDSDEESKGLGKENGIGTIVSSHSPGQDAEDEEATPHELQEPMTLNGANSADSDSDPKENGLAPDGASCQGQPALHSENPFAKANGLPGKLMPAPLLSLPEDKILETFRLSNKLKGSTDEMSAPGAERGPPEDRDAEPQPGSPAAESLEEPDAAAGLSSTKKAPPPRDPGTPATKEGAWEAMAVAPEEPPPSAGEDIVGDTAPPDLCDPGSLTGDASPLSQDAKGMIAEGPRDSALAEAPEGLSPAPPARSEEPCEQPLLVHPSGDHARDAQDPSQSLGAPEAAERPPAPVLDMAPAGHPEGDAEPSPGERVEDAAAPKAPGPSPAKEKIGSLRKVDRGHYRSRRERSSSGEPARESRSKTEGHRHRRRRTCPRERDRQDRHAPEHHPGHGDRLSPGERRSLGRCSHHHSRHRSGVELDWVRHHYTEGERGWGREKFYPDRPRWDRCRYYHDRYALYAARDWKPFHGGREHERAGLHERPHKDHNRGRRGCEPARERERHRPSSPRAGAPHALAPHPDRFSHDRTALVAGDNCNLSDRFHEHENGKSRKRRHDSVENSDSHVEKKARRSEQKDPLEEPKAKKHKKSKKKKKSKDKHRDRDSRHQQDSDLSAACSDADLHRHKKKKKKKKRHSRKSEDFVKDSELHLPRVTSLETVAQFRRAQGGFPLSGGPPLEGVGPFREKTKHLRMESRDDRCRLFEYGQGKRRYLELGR
Method in brief: (§1)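 Average log2 ratios of fragment over vehicle were obtained by unpaired t-test from global-median-normalised Spectronaut label-free quantities. Proteins with ≥2 unique peptides were included. HEK293T lysate (495 µg per sample) was treated in triplicate with fragment at 200 µM or vehicle for 3 h, then with Biotin-Ahx-Ub-VS at 0.5 µM final for 1 h, and labelled DUBs were NeutrAvidin-enriched and run by diaPASEF LC-MS/MS.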

USP46 = USP46 (UniProt P62068)
Sequence of USP46 (P62068 whole entry): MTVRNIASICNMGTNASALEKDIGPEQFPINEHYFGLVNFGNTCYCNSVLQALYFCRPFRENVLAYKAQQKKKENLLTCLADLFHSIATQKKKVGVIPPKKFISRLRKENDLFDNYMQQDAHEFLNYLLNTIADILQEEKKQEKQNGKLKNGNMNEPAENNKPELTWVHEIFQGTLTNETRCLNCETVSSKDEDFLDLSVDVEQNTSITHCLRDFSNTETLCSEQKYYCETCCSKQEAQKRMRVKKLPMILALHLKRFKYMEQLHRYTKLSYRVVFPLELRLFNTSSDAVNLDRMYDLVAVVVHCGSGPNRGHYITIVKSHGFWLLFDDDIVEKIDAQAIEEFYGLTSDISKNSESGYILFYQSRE
Method in brief: as §1

USP47 = target: T2, USP47 (UniProt Q96K76)
T2 sequence (whole entry): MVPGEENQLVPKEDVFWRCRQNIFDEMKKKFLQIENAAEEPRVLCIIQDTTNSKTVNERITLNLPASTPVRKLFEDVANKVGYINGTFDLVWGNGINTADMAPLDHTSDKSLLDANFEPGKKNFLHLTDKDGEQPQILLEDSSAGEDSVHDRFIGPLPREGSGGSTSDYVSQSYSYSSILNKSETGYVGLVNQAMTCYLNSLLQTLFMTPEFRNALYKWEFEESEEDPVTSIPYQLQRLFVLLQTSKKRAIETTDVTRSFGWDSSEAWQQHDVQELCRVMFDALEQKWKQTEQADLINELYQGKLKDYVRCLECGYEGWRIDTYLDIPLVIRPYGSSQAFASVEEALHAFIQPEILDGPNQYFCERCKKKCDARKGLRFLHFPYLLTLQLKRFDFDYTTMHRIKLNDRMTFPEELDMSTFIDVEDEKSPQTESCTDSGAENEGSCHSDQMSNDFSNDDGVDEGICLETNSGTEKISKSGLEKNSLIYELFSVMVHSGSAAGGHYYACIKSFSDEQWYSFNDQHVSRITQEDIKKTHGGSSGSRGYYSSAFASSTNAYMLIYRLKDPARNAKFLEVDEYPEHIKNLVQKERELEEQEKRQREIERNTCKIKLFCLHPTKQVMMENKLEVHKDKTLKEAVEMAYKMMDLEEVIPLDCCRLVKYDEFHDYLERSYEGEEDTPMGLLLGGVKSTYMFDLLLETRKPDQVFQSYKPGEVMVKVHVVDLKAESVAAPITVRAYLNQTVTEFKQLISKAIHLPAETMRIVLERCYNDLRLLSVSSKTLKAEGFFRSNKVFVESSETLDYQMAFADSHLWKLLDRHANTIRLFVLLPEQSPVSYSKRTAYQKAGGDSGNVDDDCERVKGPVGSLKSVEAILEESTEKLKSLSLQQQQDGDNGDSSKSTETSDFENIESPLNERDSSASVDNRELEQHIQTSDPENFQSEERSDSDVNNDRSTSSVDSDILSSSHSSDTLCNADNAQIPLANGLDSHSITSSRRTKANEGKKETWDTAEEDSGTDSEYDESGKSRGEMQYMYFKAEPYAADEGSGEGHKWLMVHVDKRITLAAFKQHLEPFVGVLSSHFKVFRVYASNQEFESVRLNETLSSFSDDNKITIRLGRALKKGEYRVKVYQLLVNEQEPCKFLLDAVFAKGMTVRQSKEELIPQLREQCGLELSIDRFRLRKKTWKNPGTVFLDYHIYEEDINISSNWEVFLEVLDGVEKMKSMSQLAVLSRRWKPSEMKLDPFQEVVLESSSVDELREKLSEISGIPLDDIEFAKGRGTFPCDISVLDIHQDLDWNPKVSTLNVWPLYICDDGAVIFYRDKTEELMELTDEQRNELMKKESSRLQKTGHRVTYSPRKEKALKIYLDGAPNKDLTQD
Method in brief: as §1

USP48 = target: T3, USP48 (UniProt Q86UV5)
T3 sequence (whole entry): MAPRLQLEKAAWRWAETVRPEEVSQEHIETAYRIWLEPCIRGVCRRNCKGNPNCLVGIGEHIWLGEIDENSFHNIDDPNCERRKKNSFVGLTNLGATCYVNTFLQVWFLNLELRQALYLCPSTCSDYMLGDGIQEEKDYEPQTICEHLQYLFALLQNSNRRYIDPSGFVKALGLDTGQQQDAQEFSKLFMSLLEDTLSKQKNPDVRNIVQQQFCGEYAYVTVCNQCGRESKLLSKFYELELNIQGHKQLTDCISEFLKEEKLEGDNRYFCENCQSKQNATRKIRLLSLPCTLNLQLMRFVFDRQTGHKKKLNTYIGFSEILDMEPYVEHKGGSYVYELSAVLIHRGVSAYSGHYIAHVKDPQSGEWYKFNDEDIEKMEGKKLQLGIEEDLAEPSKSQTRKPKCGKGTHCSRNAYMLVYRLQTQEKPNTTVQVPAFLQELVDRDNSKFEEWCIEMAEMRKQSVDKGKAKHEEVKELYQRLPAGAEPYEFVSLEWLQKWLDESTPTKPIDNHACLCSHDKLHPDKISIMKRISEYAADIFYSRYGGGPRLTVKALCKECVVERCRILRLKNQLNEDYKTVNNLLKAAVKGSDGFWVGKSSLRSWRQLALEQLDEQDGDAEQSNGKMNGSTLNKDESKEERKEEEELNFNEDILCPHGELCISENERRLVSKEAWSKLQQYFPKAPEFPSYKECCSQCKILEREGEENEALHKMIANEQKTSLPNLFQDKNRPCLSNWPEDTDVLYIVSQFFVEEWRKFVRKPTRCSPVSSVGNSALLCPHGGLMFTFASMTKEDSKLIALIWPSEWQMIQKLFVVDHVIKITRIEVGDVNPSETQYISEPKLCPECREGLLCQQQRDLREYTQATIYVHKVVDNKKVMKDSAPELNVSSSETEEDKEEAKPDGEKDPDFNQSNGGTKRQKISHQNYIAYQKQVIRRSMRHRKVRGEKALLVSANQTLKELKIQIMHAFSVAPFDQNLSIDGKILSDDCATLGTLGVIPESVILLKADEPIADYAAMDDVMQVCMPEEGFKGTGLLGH
Method in brief: as §1

USP5 = target: T4, USP5 (UniProt P45974)
T4 sequence (whole entry): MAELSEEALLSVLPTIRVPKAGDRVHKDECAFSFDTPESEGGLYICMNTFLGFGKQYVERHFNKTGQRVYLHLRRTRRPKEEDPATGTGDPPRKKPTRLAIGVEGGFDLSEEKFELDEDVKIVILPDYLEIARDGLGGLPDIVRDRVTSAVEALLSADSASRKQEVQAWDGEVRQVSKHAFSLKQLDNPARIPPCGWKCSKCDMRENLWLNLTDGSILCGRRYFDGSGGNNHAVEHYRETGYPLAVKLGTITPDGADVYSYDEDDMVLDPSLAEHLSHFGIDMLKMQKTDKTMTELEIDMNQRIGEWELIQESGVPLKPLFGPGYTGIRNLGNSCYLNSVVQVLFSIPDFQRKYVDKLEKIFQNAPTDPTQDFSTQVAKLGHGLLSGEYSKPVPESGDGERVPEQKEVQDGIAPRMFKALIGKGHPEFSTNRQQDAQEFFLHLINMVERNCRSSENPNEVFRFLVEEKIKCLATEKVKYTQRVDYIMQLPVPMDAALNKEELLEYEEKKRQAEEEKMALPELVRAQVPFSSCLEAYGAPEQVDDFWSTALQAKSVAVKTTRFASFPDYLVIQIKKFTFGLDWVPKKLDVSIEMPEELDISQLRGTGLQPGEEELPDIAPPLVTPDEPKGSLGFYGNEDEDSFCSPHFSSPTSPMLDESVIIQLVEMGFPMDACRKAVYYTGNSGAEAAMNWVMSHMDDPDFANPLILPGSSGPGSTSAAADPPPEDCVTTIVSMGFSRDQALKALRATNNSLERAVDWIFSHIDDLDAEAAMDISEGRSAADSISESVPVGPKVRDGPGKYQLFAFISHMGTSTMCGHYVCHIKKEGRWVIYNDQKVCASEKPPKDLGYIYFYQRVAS
Method in brief: as §1

USP54 = USP54 (UniProt Q70EL1)
Method in brief: as §1

USP7 = USP7 (UniProt Q93009)
Sequence of USP7 (Q93009 whole entry, looked up): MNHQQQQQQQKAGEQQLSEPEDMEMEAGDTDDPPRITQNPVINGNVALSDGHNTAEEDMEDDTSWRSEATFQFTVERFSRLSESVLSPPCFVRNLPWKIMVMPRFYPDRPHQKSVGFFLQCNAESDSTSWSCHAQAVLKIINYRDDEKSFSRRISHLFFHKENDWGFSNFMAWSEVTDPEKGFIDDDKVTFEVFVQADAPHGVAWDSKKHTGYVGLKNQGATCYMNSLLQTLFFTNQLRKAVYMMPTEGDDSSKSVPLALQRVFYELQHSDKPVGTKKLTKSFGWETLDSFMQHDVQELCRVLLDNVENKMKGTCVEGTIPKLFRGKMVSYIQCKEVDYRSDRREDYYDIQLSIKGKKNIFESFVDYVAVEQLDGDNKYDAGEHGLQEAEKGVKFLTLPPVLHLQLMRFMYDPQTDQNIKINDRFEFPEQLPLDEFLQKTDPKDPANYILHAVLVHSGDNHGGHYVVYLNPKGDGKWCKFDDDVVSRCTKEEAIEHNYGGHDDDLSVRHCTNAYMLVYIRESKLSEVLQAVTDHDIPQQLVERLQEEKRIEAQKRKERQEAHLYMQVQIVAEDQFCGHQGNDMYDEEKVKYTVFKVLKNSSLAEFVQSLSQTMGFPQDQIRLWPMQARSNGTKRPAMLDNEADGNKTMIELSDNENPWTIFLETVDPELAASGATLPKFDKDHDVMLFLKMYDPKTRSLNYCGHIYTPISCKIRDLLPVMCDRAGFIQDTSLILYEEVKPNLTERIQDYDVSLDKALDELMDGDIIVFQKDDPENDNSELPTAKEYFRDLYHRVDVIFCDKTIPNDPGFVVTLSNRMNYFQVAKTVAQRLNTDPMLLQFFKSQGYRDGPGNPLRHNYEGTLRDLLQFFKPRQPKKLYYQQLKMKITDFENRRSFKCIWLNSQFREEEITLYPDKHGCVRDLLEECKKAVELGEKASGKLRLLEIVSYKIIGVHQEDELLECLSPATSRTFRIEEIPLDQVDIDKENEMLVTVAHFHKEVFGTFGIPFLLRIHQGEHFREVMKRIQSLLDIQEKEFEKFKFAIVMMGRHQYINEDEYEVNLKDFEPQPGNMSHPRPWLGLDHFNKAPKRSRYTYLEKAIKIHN
Method in brief: as §1

USP8 = target: T5, USP8 (UniProt P40818)
T5 sequence (whole entry): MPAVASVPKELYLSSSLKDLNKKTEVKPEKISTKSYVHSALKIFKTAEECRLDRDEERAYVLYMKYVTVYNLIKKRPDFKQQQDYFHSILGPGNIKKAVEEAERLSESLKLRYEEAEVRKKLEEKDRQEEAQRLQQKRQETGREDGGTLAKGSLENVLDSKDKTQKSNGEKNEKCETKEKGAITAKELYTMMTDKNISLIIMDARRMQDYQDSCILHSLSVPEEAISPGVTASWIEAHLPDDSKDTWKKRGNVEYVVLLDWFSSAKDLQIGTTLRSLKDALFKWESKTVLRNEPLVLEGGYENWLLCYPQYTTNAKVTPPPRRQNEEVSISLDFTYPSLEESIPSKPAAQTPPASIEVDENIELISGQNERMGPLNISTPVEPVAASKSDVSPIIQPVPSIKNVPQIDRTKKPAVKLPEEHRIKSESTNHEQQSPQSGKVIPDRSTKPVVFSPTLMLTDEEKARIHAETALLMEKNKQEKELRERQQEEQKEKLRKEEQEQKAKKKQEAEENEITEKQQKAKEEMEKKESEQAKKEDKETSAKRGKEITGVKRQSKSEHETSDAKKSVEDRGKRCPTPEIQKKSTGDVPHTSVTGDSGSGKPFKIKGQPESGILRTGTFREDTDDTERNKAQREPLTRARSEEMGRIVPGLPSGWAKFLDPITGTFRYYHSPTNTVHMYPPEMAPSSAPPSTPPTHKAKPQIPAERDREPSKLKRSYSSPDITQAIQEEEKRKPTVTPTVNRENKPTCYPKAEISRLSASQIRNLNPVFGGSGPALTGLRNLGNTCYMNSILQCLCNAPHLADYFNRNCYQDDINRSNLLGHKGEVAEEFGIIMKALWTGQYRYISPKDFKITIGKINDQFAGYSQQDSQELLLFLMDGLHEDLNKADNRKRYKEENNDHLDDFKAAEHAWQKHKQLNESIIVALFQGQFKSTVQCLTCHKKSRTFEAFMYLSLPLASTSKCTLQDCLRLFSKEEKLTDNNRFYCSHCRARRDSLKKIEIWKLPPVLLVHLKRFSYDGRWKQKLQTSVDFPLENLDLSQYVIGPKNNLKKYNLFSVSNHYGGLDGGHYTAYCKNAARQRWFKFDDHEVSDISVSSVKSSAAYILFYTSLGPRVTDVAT
Method in brief: as §1

USP9X = USP9X (UniProt Q93008)
Sequence of USP9X (Q93008 whole entry): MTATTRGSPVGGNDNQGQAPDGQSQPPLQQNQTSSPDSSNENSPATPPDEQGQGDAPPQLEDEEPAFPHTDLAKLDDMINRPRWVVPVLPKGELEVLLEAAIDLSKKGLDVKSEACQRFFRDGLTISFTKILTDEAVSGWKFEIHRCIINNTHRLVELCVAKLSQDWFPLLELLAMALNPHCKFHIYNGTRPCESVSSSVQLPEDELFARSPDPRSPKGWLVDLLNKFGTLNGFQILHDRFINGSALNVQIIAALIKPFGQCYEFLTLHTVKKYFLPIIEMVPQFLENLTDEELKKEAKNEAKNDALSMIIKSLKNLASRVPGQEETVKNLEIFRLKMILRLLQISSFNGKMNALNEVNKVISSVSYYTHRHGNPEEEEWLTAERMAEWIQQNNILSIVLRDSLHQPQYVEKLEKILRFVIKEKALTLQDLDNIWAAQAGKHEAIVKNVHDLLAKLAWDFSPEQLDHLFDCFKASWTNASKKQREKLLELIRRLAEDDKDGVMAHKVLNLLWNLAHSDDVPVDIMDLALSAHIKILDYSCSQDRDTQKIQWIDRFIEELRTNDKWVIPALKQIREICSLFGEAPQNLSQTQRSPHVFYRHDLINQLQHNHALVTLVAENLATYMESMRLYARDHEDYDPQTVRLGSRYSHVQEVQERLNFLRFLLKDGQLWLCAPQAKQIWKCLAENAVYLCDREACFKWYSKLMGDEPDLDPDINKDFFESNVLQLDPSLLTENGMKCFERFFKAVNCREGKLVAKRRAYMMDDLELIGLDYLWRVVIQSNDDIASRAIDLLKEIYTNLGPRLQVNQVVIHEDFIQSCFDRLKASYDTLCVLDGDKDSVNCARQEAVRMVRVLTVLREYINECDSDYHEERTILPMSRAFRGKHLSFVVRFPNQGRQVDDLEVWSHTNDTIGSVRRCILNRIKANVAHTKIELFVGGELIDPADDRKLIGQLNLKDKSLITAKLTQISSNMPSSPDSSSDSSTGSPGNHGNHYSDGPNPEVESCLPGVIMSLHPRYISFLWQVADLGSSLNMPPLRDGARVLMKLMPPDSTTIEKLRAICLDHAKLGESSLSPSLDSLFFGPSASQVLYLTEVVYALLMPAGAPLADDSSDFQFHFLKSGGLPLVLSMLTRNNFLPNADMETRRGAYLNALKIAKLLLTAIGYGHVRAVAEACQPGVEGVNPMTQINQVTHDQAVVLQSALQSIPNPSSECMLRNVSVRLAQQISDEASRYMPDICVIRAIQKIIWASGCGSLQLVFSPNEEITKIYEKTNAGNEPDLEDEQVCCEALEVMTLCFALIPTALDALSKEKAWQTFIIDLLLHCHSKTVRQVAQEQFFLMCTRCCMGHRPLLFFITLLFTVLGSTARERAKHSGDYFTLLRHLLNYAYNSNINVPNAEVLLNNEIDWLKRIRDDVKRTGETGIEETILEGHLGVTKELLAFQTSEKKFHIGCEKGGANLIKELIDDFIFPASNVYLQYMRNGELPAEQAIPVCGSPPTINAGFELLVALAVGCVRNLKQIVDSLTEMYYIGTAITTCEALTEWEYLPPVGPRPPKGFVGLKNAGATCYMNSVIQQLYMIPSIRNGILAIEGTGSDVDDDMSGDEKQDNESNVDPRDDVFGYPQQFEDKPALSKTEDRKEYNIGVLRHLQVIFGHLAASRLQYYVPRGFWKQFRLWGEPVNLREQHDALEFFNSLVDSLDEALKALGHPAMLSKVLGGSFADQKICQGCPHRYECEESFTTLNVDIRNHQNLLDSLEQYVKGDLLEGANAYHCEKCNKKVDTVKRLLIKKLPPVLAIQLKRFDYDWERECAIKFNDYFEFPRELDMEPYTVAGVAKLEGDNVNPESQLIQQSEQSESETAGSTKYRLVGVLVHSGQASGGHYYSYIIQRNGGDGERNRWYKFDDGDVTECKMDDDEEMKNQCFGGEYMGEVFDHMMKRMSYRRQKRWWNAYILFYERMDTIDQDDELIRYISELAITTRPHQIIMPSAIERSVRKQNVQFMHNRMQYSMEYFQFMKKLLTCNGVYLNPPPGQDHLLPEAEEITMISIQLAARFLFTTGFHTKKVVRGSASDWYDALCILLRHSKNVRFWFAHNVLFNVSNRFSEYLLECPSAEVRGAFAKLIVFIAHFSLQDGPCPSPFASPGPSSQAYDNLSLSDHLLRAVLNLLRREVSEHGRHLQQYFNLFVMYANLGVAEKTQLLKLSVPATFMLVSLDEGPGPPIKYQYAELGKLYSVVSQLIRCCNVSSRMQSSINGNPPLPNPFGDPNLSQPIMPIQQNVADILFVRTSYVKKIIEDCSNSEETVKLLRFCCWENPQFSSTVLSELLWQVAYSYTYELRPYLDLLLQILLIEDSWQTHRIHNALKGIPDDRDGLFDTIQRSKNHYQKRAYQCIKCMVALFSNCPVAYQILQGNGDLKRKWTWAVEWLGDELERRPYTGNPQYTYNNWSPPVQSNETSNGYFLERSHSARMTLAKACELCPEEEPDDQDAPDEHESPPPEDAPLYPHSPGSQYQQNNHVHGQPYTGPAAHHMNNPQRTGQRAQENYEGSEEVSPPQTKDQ
Method in brief: as §1

UniProt O00487 = target: UniProt O00487
Sequence of UniProt O00487 (O00487 whole entry): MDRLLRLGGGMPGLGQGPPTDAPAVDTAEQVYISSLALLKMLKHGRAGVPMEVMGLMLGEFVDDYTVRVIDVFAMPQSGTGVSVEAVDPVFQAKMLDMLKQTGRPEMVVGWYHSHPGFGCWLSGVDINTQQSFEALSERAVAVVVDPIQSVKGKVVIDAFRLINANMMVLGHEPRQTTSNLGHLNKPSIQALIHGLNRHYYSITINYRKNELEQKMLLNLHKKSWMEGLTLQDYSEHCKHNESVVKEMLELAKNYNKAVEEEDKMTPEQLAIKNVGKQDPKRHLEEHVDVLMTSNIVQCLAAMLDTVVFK
Method in brief: as §1

Measured: log2 ratio of Biotin-Ahx-Ub-VS probe labelling

CN(C)S(=O)(=O)c1ccccc1CNC(=O)CCl
inactive: USP42 0.185 | USP46 0.0777 | USP47 -0.336 | USP48 -0.169 | USP5 0.419 | USP54 0.535 | USP7 -0.218 | USP8 -0.15 | USP9X -0.0424 | UniProt O00487 0.0834
